This is an account of results in PubChem BioAssay.

Activity calls are given as the source filed them.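 How the source made its calls, unless noted: active means compound raises GLP1 secretion from the human gut endocrine cells, with no numeric limit stated; inactive means the rest.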 Non-standard residues stand in square brackets, D forms with d. Residues, ends and D or L forms follow the SMILES beside them. pGlu = O=C1CC[C@@H](C(=O)O)N1

The nature of experiment [1]: Wnt pathway potentiators raising nuclear beta-catenin – imaging, WNT3A-conditioned medium, mouse C2C12, NPC library, primary screen (AID 1117326; in the data active means nuclear beta-catenin stimulation mostly above about 4.2%, no sharp cut-off; inactive means mostly below about 10%; further: reference of the scale not given here). The note with it: stronger effect = higher value.
A short description of experiment [2]: stimulators of insulin release from INS-1E, primary screen, cell-based, 5 mM glucose, NPC library (AID 1117329;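 active means compound raises insulin release from rat beta cells at 5 mM glucose, no numeric limit stated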; further: reference of the scale not given here). Particulars: rat INS-1E insulin secretion, at 10 µM, stronger effect = higher value.
Experiment [3] in a line: growth inhibition of GSK3B-pretreated HCT116 cells – cell-based, CellTiter-Glo, 0.2 to 20 µM (AID 1117336;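 active means compounds lowering colon cancer cell viability after pretreatment blocking the GSK3B kinase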). Particulars: HCT116 viability after GSK3B inhibitor, at 20 µM, stronger effect = higher value. (Cellular ATP, detected with luciferase, serves as a proxy for viable cell number.)
The nature of experiment [4]: inhibition of endothelial tube formation, primary screen, imaging, VEGF stimulated, CD31 staining, tube area, NPC library (AID 1117340;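 active means compound that reduces growth-factor-driven endothelial tube area in a mixed cell culture, no cutoff stated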). Particulars: VEGF-stimulated ADSC/ECFC co-culture, at 10 µM, stronger effect = higher value.
Experiment [5] is described as follows: GLP1 release stimulators, primary, NCI-H716, NPC library (AID 1117341). Further: reference of the scale not given here. The note with it: NCI-H716 cells, at 10 µM, stronger effect = higher value.
Experiment [6] is described as follows: HCT116 colon cancer cell growth inhibition, primary screen, CellTiter-Glo luminescence, NPC library (AID 1117342;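 active means compounds that lower survival of HCT116 colon cancer cells in the luminescence readout, no numeric limit stated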). Particulars: at 20 µM (top of the series).
Experiment [7] can be described thus: reduced SW480 viability measured with CellTiter-Glo, NPC library, primary (AID 1117343;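 active means compounds that lower viability of the colon cancer cells in the luminescence readout, with no numeric limit stated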). The note with it: CellTiter-Glo luminescence; at 20 µM (top of the series).
Experiment [8] can be described thus: NPC library primary testing for decreased DLD-1 cell viability via CellTiter-Glo (AID 1117346;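 active means compounds that lower survival of DLD-1 colon cancer cells in the luminescence readout, no cutoff given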). Particulars: DLD-1 viability, CellTiter-Glo luminescence; at 20 µM (top of the series).

Regarding `CC[C@@]1(c2ccccc2)NC(=O)N(C)C1=O`, the nuclear beta-catenin stimulation is 0.1% (inactive) in experiment [1] (at 10 µM) and 0.6% in experiment [1] (stimulation, at 2 µM). In experiment [2], the insulin secretion stimulation is -0.2% (inactive). Further, the viability decrease in experiment [3] was 2.35% (inactive). Further, the tube area decrease in experiment [4] is 0.1% (inactive). Further, the GLP1 secretion stimulation in experiment [5] is -0.6% (inactive). Moreover, the inhibition of viability in experiment [6] was -10.2% (inactive). Further, the viability decrease (inhibition) in experiment [7] is 11.6% (inactive); in experiment [8], -9.4% (inactive).
Regarding `CCCC(=O)OC[C@@H](OC(=O)CCC)[C@@H](OC(=O)CCC)[C@H](Cn1c2nc(=O)[nH]c(=O)c-2nc2cc(C)c(C)cc21)OC(=O)CCC`, the nuclear beta-catenin stimulation in experiment [1] (at 10 µM) is -0.4% (inactive); in experiment [1] (stimulation, at 2 µM), 2.2%. In experiment [2], the insulin secretion stimulation was 1.9% (inactive). In addition, the viability decrease in experiment [3] was 39.1% (inactive). Further, in experiment [4], the tube area decrease is 14.1% (inactive). In addition, in experiment [5], the GLP1 secretion stimulation is 2.6% (inactive). Also, the inhibition of viability in experiment [6] was 11.7% (inactive). The viability decrease (inhibition) is 25.5% (inactive) in experiment [7] and 24.5% (inactive) in experiment [8].
`CC(C)=CCC1C(=O)N(c2ccccc2)N(c2ccccc2)C1=O`: the nuclear beta-catenin stimulation in experiment [1] (at 10 µM) is -0.3% (inactive); in experiment [1] (stimulation, at 2 µM), 0.3%. Moreover, the insulin secretion stimulation in experiment [2] is -1.2% (inactive). Moreover, the viability decrease in experiment [3] is 45.1% (inactive). For the same compound, the tube area decrease in experiment [4] was 8.8% (inactive). In experiment [5], the GLP1 secretion stimulation is -1.5% (inactive). Also, the inhibition of viability in experiment [6] was -4.6% (inactive). Moreover, the values for the viability decrease (inhibition) in experiment [7] and in experiment [8] were 78.1% (active) and 26.2% (inactive), respectively.
For `OC1(c2ccccc2)CCNCC1`, the nuclear beta-catenin stimulation was 0.2% (inactive) in experiment [1] (at 10 µM) and 0.6% in experiment [1] (stimulation, at 2 µM). For the same compound, the insulin secretion stimulation in experiment [2] is -0.5% (inactive). The viability decrease in experiment [3] was 6% (inactive). Moreover, in experiment [4], the tube area decrease is -1% (inactive). Further, the GLP1 secretion stimulation in experiment [5] was 6.9% (inactive). For the same compound, in experiment [6], the inhibition of viability was 12.8% (inactive). Further, the viability decrease (inhibition) is 5.3% (inactive) in experiment [7] and 11.1% (inactive) in experiment [8].
Turning to `O=C(/C=C/c1ccccc1)NCCO`, the nuclear beta-catenin stimulation in experiment [1] (at 10 µM) was 1.1% (inactive); in experiment [1] (stimulation, at 2 µM), 1.4%. In experiment [2], the insulin secretion stimulation was -2.3% (inactive). Besides, in experiment [3], the viability decrease was -9.8% (inactive). The tube area decrease in experiment [4] is 26.7% (inactive). Besides, in experiment [5], the GLP1 secretion stimulation was -1.5% (inactive). In addition, the inhibition of viability in experiment [6] was 12.9% (inactive). For the same compound, the viability decrease (inhibition) in experiment [7] was -3.5% (inactive); in experiment [8], -16.4% (inactive).
As for `O=C(O)COc1nn(Cc2ccccc2)c2ccccc12`, the nuclear beta-catenin stimulation was -0.5% (inactive) in experiment [1] (at 10 µM) and 2.2% in experiment [1] (stimulation, at 2 µM). Besides, in experiment [2], the insulin secretion stimulation is -0.7% (inactive). The viability decrease in experiment [3] was 3.8% (inactive). Moreover, the tube area decrease in experiment [4] is -13% (inactive). For the same compound, in experiment [5], the GLP1 secretion stimulation was 1.7% (inactive). For the same compound, the inhibition of viability in experiment [6] was 8.1% (inactive). In addition, the viability decrease (inhibition) in experiment [7] was 12.1% (inactive); in experiment [8], 8.6% (inactive).
As for `CC(=O)OC(C)OC(=O)C(C)c1ccc(-c2ccccc2)c(F)c1` (centres undefined), the nuclear beta-catenin stimulation in experiment [1] (at 10 µM) is 3.1% (inactive); in experiment [1] (stimulation, at 2 µM) it was 0.3%. Moreover, in experiment [2], the insulin secretion stimulation was 0.5% (inactive). Besides, the viability decrease in experiment [3] was -2.95% (inactive). In experiment [4], the tube area decrease was -36.8% (inactive). The GLP1 secretion stimulation in experiment [5] is -1.1% (inactive). Moreover, in experiment [6], the inhibition of viability was 8.9% (inactive). The results for the viability decrease (inhibition) in experiment [7] and in experiment [8] were 4.6% (inactive) and -3.05% (inactive), respectively.
On to `C=CCN1CCc2nc(N)sc2CC1`, for which the nuclear beta-catenin stimulation in experiment [1] (at 10 µM) was 0.7% (inactive); in experiment [1] (stimulation, at 2 µM), 1%. For the same compound, the insulin secretion stimulation in experiment [2] is -0.5% (inactive). Also, the viability decrease in experiment [3] was -5.1% (inactive). The tube area decrease in experiment [4] is 7.1% (inactive). Moreover, the GLP1 secretion stimulation in experiment [5] was 0.8% (inactive). Further, the inhibition of viability in experiment [6] was -4% (inactive). The viability decrease (inhibition) in experiment [7] is 2.6% (inactive); in experiment [8], -3.4% (inactive).
Turning to `CCNC(=O)[C@@H]1CCCN1C(=O)[C@H](CCCN=C(N)N)NC(=O)[C@H](CC(C)C)NC(=O)CNC(=O)[C@H](Cc1ccc(O)cc1)NC(=O)[C@H](CO)NC(=O)[C@H](Cc1c[nH]c2ccccc12)NC(=O)[C@H](Cc1cnc[nH]1)NC(=O)[C@@H]1CCC(=O)N1` ([pGlu]HWSYGLRP-NHEt), the nuclear beta-catenin stimulation is 0.5% (inactive) in experiment [1] (at 10 µM) and -0.6% in experiment [1] (stimulation, at 2 µM). In addition, in experiment [2], the insulin secretion stimulation was -0.8% (inactive). Further, in experiment [3], the viability decrease is 32.1% (inactive). Also, the tube area decrease in experiment [4] is -2.8% (inactive). Besides, in experiment [5], the GLP1 secretion stimulation was -2.8% (inactive). In experiment [6], the inhibition of viability was 33% (inactive). In addition, the viability decrease (inhibition) in experiment [7] was 25.1% (inactive); in experiment [8], 29.7% (inactive).
As for `Cc1ccc(CCn2c3c(c4cc(Cl)ccc42)CN(C)CC3)cn1`, the nuclear beta-catenin stimulation is 0.2% (inactive) in experiment [1] (at 10 µM) and 0.7% in experiment [1] (stimulation, at 2 µM). In addition, in experiment [2], the insulin secretion stimulation was 42% (active). Further, the viability decrease in experiment [3] was 40.3% (inactive). Also, the tube area decrease in experiment [4] was 3.4% (inactive). For the same compound, in experiment [5], the GLP1 secretion stimulation was 1.7% (inactive). The inhibition of viability in experiment [6] is 62.1% (active). The results for the viability decrease (inhibition) in experiment [7] and in experiment [8] were 81.6% (active) and 11.5% (inactive), respectively.
On to `Cc1nc2n(c(=O)c1CCN1CCC(C(=O)c3ccc(F)cc3)CC1)CCS2`, for which the nuclear beta-catenin stimulation was 0.2% (inactive) in experiment [1] (at 10 µM) and -0.8% in experiment [1] (stimulation, at 2 µM). The insulin secretion stimulation in experiment [2] is 0.2% (inactive). Besides, the viability decrease in experiment [3] was 38% (inactive). Further, the tube area decrease in experiment [4] is 14.8% (inactive). For the same compound, the GLP1 secretion stimulation in experiment [5] is 5.4% (inactive). Also, in experiment [6], the inhibition of viability is 67.6% (active). For the same compound, the viability decrease (inhibition) was 29.6% (inactive) in experiment [7] and 33.5% (inactive) in experiment [8].
Consider `Nc1ncnc2c1ncn2Cc1c(F)cccc1Cl`, for which the nuclear beta-catenin stimulation was -0.7% (inactive) in experiment [1] (at 10 µM) and -2.1% in experiment [1] (stimulation, at 2 µM). Also, the insulin secretion stimulation in experiment [2] was 4.3% (inactive). Moreover, the viability decrease in experiment [3] was -7.4% (inactive). Besides, the tube area decrease in experiment [4] is -5% (inactive). The GLP1 secretion stimulation in experiment [5] is 1.9% (inactive). For the same compound, the inhibition of viability in experiment [6] was 9.7% (inactive). The viability decrease (inhibition) in experiment [7] was -2.4% (inactive); in experiment [8], -2% (inactive).
As for `O=C(CCN1CCN2CCCC2C1)N1c2ccccc2Sc2ccc(Cl)cc21` (centres undefined), the nuclear beta-catenin stimulation in experiment [1] (at 10 µM) was 1.1% (inactive); in experiment [1] (stimulation, at 2 µM), 0.2%. In addition, the insulin secretion stimulation in experiment [2] is 63.8% (active). For the same compound, in experiment [3], the viability decrease was 49.9% (inactive). Also, in experiment [4], the tube area decrease is 8% (inactive). Also, in experiment [5], the GLP1 secretion stimulation was 8.5% (inactive). Also, the inhibition of viability in experiment [6] was 61.4% (active). Moreover, the viability decrease (inhibition) in experiment [7] is 99.3% (active); in experiment [8] it was 49.5% (inactive).
Regarding `Cc1cc(OCCOCC[N+](C)(C)Cc2ccccc2)ccc1C(C)(C)CC(C)(C)C`, the nuclear beta-catenin stimulation in experiment [1] (at 10 µM) was 3% (inactive); in experiment [1] (stimulation, at 2 µM), 6.8%. In addition, the insulin secretion stimulation in experiment [2] is 0.6% (inactive). For the same compound, the viability decrease in experiment [3] was 101% (active). Also, the tube area decrease in experiment [4] was 107% (active). Moreover, in experiment [5], the GLP1 secretion stimulation is 98.1% (active). Further, the inhibition of viability in experiment [6] is 102% (active). For the same compound, the viability decrease (inhibition) in experiment [7] is 141% (active); in experiment [8] it was 103% (active).
For the compound `COc1cc(S(N)(=O)=O)cc(C(=O)O)c1OC`, the nuclear beta-catenin stimulation is -0.6% (inactive) in experiment [1] (at 10 µM) and 3.5% in experiment [1] (stimulation, at 2 µM). Moreover, the insulin secretion stimulation in experiment [2] is 1.2% (inactive). In addition, in experiment [3], the viability decrease was 16.8% (inactive). Moreover, the tube area decrease in experiment [4] is -3.6% (active). Besides, the GLP1 secretion stimulation in experiment [5] is -1% (inactive). In experiment [6], the inhibition of viability was 23.4% (inactive). Further, the results for the viability decrease (inhibition) in experiment [7] and in experiment [8] were 18.9% (inactive) and -9.9% (inactive), respectively.
Turning to `CC(C)(C)c1ccc(C(=O)CCCCl)cc1`, the nuclear beta-catenin stimulation is -0.1% (inactive) in experiment [1] (at 10 µM) and 0.6% in experiment [1] (stimulation, at 2 µM). Also, the insulin secretion stimulation in experiment [2] was 3.7% (inactive). Further, the viability decrease in experiment [3] is -2.4% (inactive). The tube area decrease in experiment [4] was 20.9% (inactive). Also, in experiment [5], the GLP1 secretion stimulation was -3.6% (inactive). Further, in experiment [6], the inhibition of viability was 10.3% (inactive). The viability decrease (inhibition) was -21.3% (inactive) in experiment [7] and 0.9% (inactive) in experiment [8].
